Only some compounds are listed: those with a hit (about 11% of all), similar ones and a draw of the others.
MCF10A rerep = inducers of DNA re-replication in MCF 10A breast cells | MCF 10A DNA re-replication, Hoechst nuclear intensity, 48 h | AID 624296 | 2.9% of 350,000 active | Potency, µM (series often up to 46.1 µM), without a hit: at the top dose activity, positive = re-replication, most hits filed as activators; also: potency is read from the fitted curve at half-maximal effect; % of control where 0% means no effect; nearly all actives have a fitted effect of over 50% in size
IL1B secr inh = inhibitors of inflammasome signaling (IL-1 beta secretion); 4.7% of 360,000 active; THP-1 LPS/ATP IL-1B secretion, AlphaLISA, 16 h; hits give low values; activity change, % at 57.5 µM; in the data active = activity change below about -50%; inconclusive = mostly about -30% to -49%; also: % is scaled to controls: 0 for no effect and ±100 for the full control effect
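THP-1 cells pretreated 1 hr with compounds (up to 57.5 uM final), then stimulated with LPS (250 ng/mL final) plus ATP (1.25 mM final); secreted IL-1B measured by AlphaLISA after 16 hr, decreased signal indicating inhibition.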
Gal4-VP16 FLuc = counter-screen for ROR gamma inhibitors: Gal4-VP16 reporter. Drosophila S2 Gal4-VP16 UAS-luciferase, luminescence, 20 h. Potency, µM (series often up to 53.6 µM), for inactives: at the top dose activity, negative = inhibition, most hits filed as inhibitors. 3.5% of 310,000 active. AID 2546;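 also: Gal4-VP16 expression switched on by copper sulfate through the metallothionein promoter; potency is read from the fitted curve at half-maximal effect; % is scaled to controls: 0 for no effect and ±100 for the full control effect; nearly all actives have a fitted effect of over 50% in size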
RORg inh = inhibitors of mouse ROR gamma transcriptional activity | P51450 | Drosophila S2 Gal4-RORgamma UAS-luciferase reporter, 20 h | Potency, µM (titrated, usually from 53.6 µM), for inactives: at the highest dose activity change, negative = inhibition, actives largely listed as inhibitors | 5.4% of 310,000 active | AID 2551; also: potency is read from the fitted curve at half-maximal effect; % is scaled to controls: 0 for no effect and ±100 for the full control effect; nearly all actives have a fitted effect of over 60% in size
Target sequence (P51450 whole entry, looked up, the tested form may be a part): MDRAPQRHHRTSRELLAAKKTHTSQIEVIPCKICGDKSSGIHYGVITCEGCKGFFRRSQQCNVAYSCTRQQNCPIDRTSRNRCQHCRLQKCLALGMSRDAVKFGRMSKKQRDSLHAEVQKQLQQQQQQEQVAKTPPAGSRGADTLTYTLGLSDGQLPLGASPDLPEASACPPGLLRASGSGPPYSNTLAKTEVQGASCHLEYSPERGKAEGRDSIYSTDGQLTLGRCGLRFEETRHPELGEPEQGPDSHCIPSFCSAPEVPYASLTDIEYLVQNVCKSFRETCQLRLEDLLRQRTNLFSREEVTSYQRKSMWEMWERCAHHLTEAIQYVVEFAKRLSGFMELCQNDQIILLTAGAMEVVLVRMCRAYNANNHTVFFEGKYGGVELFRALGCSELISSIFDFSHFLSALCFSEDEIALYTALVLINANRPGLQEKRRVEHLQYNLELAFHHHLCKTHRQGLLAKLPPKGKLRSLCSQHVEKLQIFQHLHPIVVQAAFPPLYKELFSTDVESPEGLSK
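Stable Schneider cell line, Gal4 DNA-binding domain fused to ROR gamma, UAS-luciferase. Cmpd 1 hr RT → CuSO4 700 uM final → 20 hr RT → luciferase reagent 10 min → luminescence.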
SW480 rereplic = induces DNA re-replication in SW480 colon adenocarcinoma cells | AID 624297 | Potency, µM (top dose mostly 46.1 µM), for the others: at the top dose re-replication activation, actives largely listed as activators | SW480 DNA re-replication, Hoechst DNA content imaging, 48 h | 1.8% of 340,000 active; also: potency is read from the fitted curve at half-maximal effect; % of control where 0% means no effect; nearly all actives have a fitted effect of over 55% in size
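Treated cells incubate 48 hr (37 C, 5% CO2), are stained 40 min with Hoechst, and nuclear fluorescence is enumerated; a rise in nuclei with high DNA signal marks re-replication.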
* = called active by the depositor; [ ] = dose if it differs, or a comment. Unless noted, calls follow the shape of the dose curve; as a rule, active = well fitted curve in the direction sought with a large enough effect; inconclusive = small, poorly fitted or top-dose-only effect, or another doubt; inactive = no such curve, though single readings can be large; an effect the other way counts as inactive or inconclusive.

Results for O=C(N/N=C/c1ccc(-c2ccc([N+](=O)[O-])cc2)o1)c1cccnc1 ?
MCF10A rerep: -3%; IL1B secr inh: -11; Gal4-VP16 FLuc: 0%; RORg inh: 11µM*; SW480 rereplic: 0%

How did COc1ccc(C2c3c(ncn(CCN4CCOCC4)c3=N)Oc3ccc4ccccc4c32)cc1OC (stereo not given) do in these assays?
MCF10A rerep: inconclusive; IL1B secr inh: -87*; Gal4-VP16 FLuc: 13µM*; RORg inh: -108%; SW480 rereplic: inconclusive

How did Fc1cccc(Cl)c1CN1CCN(c2nc3ccccc3s2)CC1 do in these assays?
MCF10A rerep: 16µM*; IL1B secr inh: inconclusive; Gal4-VP16 FLuc: 5%; RORg inh: -1%; SW480 rereplic: 11%

Results for c1coc(CNc2nc(N3CCCCC3)nc3ccccc23)c1 ?
MCF10A rerep: 5%; IL1B secr inh: -58*; Gal4-VP16 FLuc: inconclusive; RORg inh: 1%; SW480 rereplic: -1%

How did CN=c1scc(C)n1/N=C/c1ccc(O)c(O)c1O do in these assays?
MCF10A rerep: inconclusive; IL1B secr inh: inconclusive; Gal4-VP16 FLuc: 7.1µM*; RORg inh: 2.2µM*; SW480 rereplic: 21%

How did CCCC(=O)NC(c1ccc(OC)cc1)c1c(O)ccc2ccccc12 (stereo not given) do in these assays?
MCF10A rerep: 3.7µM*; IL1B secr inh: -58*; Gal4-VP16 FLuc: 6%; RORg inh: 2%; SW480 rereplic: 21µM*

What do the screens show for `COc1ccc(CN(C)CC(=O)Nc2ccc(Cl)cc2F)c(OC)c1`?
MCF10A rerep: 9%; IL1B secr inh: 0; Gal4-VP16 FLuc: 10%; RORg inh: 10%; SW480 rereplic: inconclusive

How did Cc1ccc(NC(=O)COC(=O)c2ccco2)cc1S(=O)(=O)N1CCCCC1 do in these assays?
IL1B secr inh: 9

What do the screens show for `CN1CCN(c2c([N+](=O)[O-])cnc3ccccc23)CC1`?
MCF10A rerep: -3%; IL1B secr inh: 10; SW480 rereplic: -21%

How did Cc1ccc(NC(=O)CCN2C(=O)NC3(CCCC3)C2=O)c(C)c1 do in these assays?
MCF10A rerep: 10%; IL1B secr inh: -13; SW480 rereplic: -1%

What do the screens show for `COc1ccc(S(=O)(=O)N2CCCCC2)cc1NC(=S)Nc1cccc(Cl)c1C`?
MCF10A rerep: 29%; IL1B secr inh: -11; Gal4-VP16 FLuc: inconclusive; RORg inh: 11µM*; SW480 rereplic: 2%

What do the screens show for `CCN(Cc1ccccc1)C(=O)CSc1ncn[nH]1`?
MCF10A rerep: 4%; IL1B secr inh: -9; Gal4-VP16 FLuc: 4%; RORg inh: 3%; SW480 rereplic: -1%

What do the screens show for `Cc1cccc(OCCCc2c(C)n[nH]c2C)c1`?
MCF10A rerep: inconclusive; IL1B secr inh: 6; Gal4-VP16 FLuc: -1%; RORg inh: 11µM*; SW480 rereplic: 1%

What do the screens show for `CCOC(=O)c1nnn(-c2nonc2N)c1-c1ccc(C)cc1`?
MCF10A rerep: -2%; IL1B secr inh: 6; Gal4-VP16 FLuc: -19%; RORg inh: -7%; SW480 rereplic: -1%

Results for COc1cccc2sc(N3CCN(C(=O)c4ccc([N+](=O)[O-])o4)CC3)nc12 ?
MCF10A rerep: 23µM*; IL1B secr inh: -84*; SW480 rereplic: inconclusive

How did CCc1ccc(C2=NN(C(=O)OC)C(O)(C(F)(F)F)C2)cc1 (stereo not given) do in these assays?
MCF10A rerep: 1%; IL1B secr inh: 5; Gal4-VP16 FLuc: inconclusive; RORg inh: 11µM*; SW480 rereplic: -10%

How did CC1=NN(c2ccc(Br)cc2)C(=O)/C1=C/c1cccs1 do in these assays?
MCF10A rerep: 18µM*; IL1B secr inh: 0; Gal4-VP16 FLuc: -1%; RORg inh: 6%; SW480 rereplic: inconclusive

Results for COCCN=C1OC(=O)N2C(=O)C3=C4C(C[C@H]5C(=O)N(CC(=O)OC)C(=O)[C@H]5[C@H]4[C@@]12Cc1ccccc1)[C@H]1C(=O)N(CC(=O)OC)C(=O)[C@H]1[C@H]3C (stereo not given in full) ?
Gal4-VP16 FLuc: 10%; RORg inh: 11%

Results for O=C(O)CC/C=C\C[C@@H]1CO[C@H](c2ccccc2Cl)O[C@@H]1c1ccccc1O ?
Gal4-VP16 FLuc: 1%; RORg inh: 13%

What do the screens show for `Cc1ccsc1/C=N/N=C/c1sccc1C`?
MCF10A rerep: -1%; IL1B secr inh: 8; Gal4-VP16 FLuc: 9%; RORg inh: -26%; SW480 rereplic: 5%

What do the screens show for `CCC(=O)N1CCC1(C)C(=O)Nc1ccc2scnc2c1` (stereo not given)?
IL1B secr inh: 18

How did O=C(Nc1cccc(C(F)(F)F)c1)C1CCN(S(=O)(=O)c2ccc(N3CCCC3=O)cc2)CC1 do in these assays?
MCF10A rerep: 17%; IL1B secr inh: -19; Gal4-VP16 FLuc: 13µM*; RORg inh: inconclusive; SW480 rereplic: inconclusive

What do the screens show for `CCOC(=O)[C@]12CCC=C1N(Cc1ccc3c(c1)OCO3)C(=O)[C@H](CC(=O)NCCCCc1ccccc1)C2`?
IL1B secr inh: -69*

Results for Cc1nn(-c2ccc(N3CCCCC3)nn2)c(C)c1CCC(=O)Nc1ccccc1F ?
MCF10A rerep: 2%; IL1B secr inh: inconclusive; Gal4-VP16 FLuc: -3%; RORg inh: -10%; SW480 rereplic: -3%

How did COc1ccc(F)cc1-c1cc(C(=O)Nc2ccc(C)c(NS(C)(=O)=O)c2)[nH]n1 do in these assays?
IL1B secr inh: -54*

What do the screens show for `CCCn1cnnc1CNC(=O)[C@H]1O[C@@H](n2ccc(=O)[nH]c2=O)[C@H](O)[C@@H]1O`?
IL1B secr inh: -25

Results for CCCCC[C@H](O)/C=C/C=C\C/C=C\CCCCC(=O)O ?
Gal4-VP16 FLuc: -4%; RORg inh: -14%

What do the screens show for `O=C(NCc1ccccc1Cl)C1CCN(c2cnccn2)CC1`?
MCF10A rerep: 0.52µM*; IL1B secr inh: 7; Gal4-VP16 FLuc: 2%; RORg inh: 13%; SW480 rereplic: -2%

Results for O=C(CSc1ccccc1)Nc1ccc(-c2nc3ccccc3[nH]2)cc1 ?
MCF10A rerep: inconclusive; IL1B secr inh: 2; Gal4-VP16 FLuc: inconclusive; RORg inh: inconclusive; SW480 rereplic: -2%

What do the screens show for `CCCCC[C@H](O)/C=C/C=C\CCCCCCCC(=O)O`?
Gal4-VP16 FLuc: -3%; RORg inh: -8%

Screening results: PubChem BioAssay, National Center for Advancing Translational Sciences (NCATS)
